What is called AC50 is the concentration at which the activity in the assay is half-maximal.

Calls of active or inactive are those of the source. How the source made its calls: active means hit-call score of the fitted dose curve at least 0.9, where 1 is the maximum; inactive means score below 0.9.

Among the data in PubChem BioAssay (EPA / NIEHS) are outcome and AC50 values, retold here.

Assay [1] is described as follows: ATG_CRE_CIS: Attagene CIS-FACTORIAL HepG2 Assay for human cAMP Responsive Element (CRE) binding protein 3 (AID 2282926). The following applies: HepG2 CRE cis-reporter, Attagene multiplexed mRNA; actives raise or lower the signal. The procedure, abridged: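 Multiplexed transcription-unit reporters transfected into HepG2; 24 h dosing; RT-PCR/capillary electrophoresis fluorescence read-out; bidirectional fit vs DMSO.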

Assay [2] addresses CCAAT/enhancer-binding protein beta (Homo sapiens) (UniProt P17676). Description: ATG_C_EBP_CIS: Attagene CIS-FACTORIAL HepG2 Assay for human CCAAT/Enhancer Binding Protein (C/EBP) beta (AID 2282927). The conditions noted are these: HepG2 Attagene cis-factorial transcription factor reporter; actives raise or lower the signal. The procedure, abridged:
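Transiently transfected HepG2 (MRTU library, endogenous TF-driven promoters); 24 h dosing; total RNA → oligo(dT) RT → PCR → 6-FAM primer extension → HpaI digest → CE; fit bidirectionally vs DMSO.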

The nature of assay [3]: ATG_CMV_CIS: Attagene CIS-FACTORIAL HepG2 Assay for human CMV (Internal Marker) (AID 2282928).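 Further: endpoint acts as a background internal control marker rather than a target.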 The conditions noted are these: HepG2 CMV promoter reporter, transcription factor profiling; actives raise or lower the signal. The procedure, abridged: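 Cell system: HepG2, transiently transfected multiple reporter units under cis promoters. Exposure: 24 h. Detection: RT-PCR, FAM labeling, HpaI digestion, capillary electrophoresis. Analysis: bidirectional, DMSO baseline.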

Assay [4] in a line: ATG_DR4_LXR_CIS: Attagene CIS-FACTORIAL HepG2 Assay for human Liver X Receptor (LXR), DR4 submotif (AID 2282929). The conditions noted are these: HepG2 Attagene DR4 cis-reporter, mRNA transcription; actives raise or lower the signal. In short, it runs like this:
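Endogenous factor activity at a DR4 cis-element is read as reporter mRNA in transiently transfected HepG2 cells. Exposure lasts 24 h; transcripts are amplified, fluorescently labelled and sized by capillary electrophoresis, with DMSO as baseline.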

The target in assay [5] is Aryl hydrocarbon receptor (Homo sapiens) (UniProt P35869). Kind of assay: ATG_Ahr_CIS: Attagene CIS-FACTORIAL HepG2 Assay for human Aryl Hydrocarbon Receptor (Ahr) (AID 2282930). The following applies: HepG2 AhR cis-factorial reporter transcription; actives raise or lower the signal. In short, it runs like this:
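Read-out: reporter mRNA quantified by RT-PCR with fluorescent primer extension and capillary electrophoresis. Human HepG2 liver cells carried transfected cis-promoter reporter units and were exposed to chemical for 24 h; gain or loss fitted relative to DMSO.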

Assay [6] in a line: ATG_AP_1_CIS: Attagene CIS-FACTORIAL HepG2 Assay for human Activator Protein 1 (AP-1) (AID 2282931). The conditions noted are these: HepG2 Attagene cis-factorial AP-1 reporter mRNA; actives raise or lower the signal. In short, it runs like this:
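Fluorescence of labelled PCR fragments separated by capillary electrophoresis gives reporter mRNA levels. HepG2 with transfected cis-regulated reporter units, 24 h exposure; DMSO serves as baseline for bidirectional curve fits.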

Assay [7] can be described thus: ATG_AP_2_CIS: Attagene CIS-FACTORIAL HepG2 Assay for human Activator Protein 2 (AP-2) (AID 2282932). The conditions noted are these: HepG2 AP-2 cis-reporter, Attagene transcription factor profiling; actives raise or lower the signal. The procedure, abridged:
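Multiplexed mRNA reporter assay in HepG2: cis-regulated units report endogenous factor activity after 24 h treatment. Fluorescence from capillary electrophoresis of RT-PCR products gives the signal, with DMSO as baseline.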

Assay [8] can be described thus: ATG_BRE_CIS: Attagene CIS-FACTORIAL HepG2 Assay for human Bone Morphogenetic Protein (BMP) Response Element (BRE) (AID 2282933). The conditions noted are these: HepG2 BMP response element reporter, Attagene transcription factor profiling; actives raise or lower the signal. In short, it runs like this:
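Endogenous transcription factor activity read in transiently transfected HepG2 cells after 24 h chemical exposure. Bidirectional curve fitting against DMSO; readout is reporter transcript level by RT-PCR with capillary electrophoresis of labelled products.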

Assay [9] concerns the target Retinoic acid receptor alpha (Homo sapiens) (UniProt P10276). Kind of assay: ATG_DR5_RAR_CIS: Attagene CIS-FACTORIAL HepG2 Assay for human Retinoic Acid Receptor Alpha (RARE), DR5 submotif (AID 2282934). The conditions noted are these: HepG2 Attagene cis-factorial RARE DR5 reporter, mRNA; actives raise or lower the signal. In short, it runs like this: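 Read-out: DR5-driven reporter transcript measured by RT-PCR, 6-FAM primer extension, HpaI digest and capillary electrophoresis. Human HepG2 liver cells carry transiently transfected cis-element reporter constructs; dosing lasts 24 h. Gain or loss of signal fitted against DMSO baseline.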

Assay [10] concerns the target Transcription factor E2F1 (Homo sapiens) (UniProt Q01094). Description: ATG_E2F_CIS: Attagene CIS-FACTORIAL HepG2 Assay for human E2F Transcription Factor 1 (AID 2282935). The following applies: HepG2 Attagene cis-reporter, E2F reporter RNA transcripts; actives raise or lower the signal. The procedure, abridged: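 Measures reporter transcript levels via RT-PCR with capillary electrophoresis detection in HepG2 cells harboring cis-regulated reporter units; 24 h post-dose; bidirectional curve fitting with DMSO as baseline.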

Assay [11] is described as follows: ATG_E_Box_CIS: Attagene CIS-FACTORIAL HepG2 Assay for human Enhancer Box (E-box) (AID 2282936). The conditions noted are these: HepG2 E-box cis-reporter transcription, actives raise or lower the signal. In short, it runs like this: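 First, HepG2 cells receive multiple cis-regulated reporter constructs by transient transfection. Next, chemicals are applied for 24 h. Finally, reporter mRNA is quantified via RT-PCR and capillary electrophoresis, with DMSO as baseline.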

Assay [12] in a line: ATG_M_61_CIS: Attagene CIS-FACTORIAL HepG2 Assay for M61 Transcription Factor (Internal Marker) (AID 2282937). The conditions noted are these: HepG2 Attagene CIS-FACTORIAL M61 internal marker reporter; actives raise or lower the signal. The procedure, abridged:
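This endpoint serves as an internal background control within a multiplexed HepG2 cis-reporter panel. Cells are exposed for 24 h; reporter mRNA is amplified, fluorescently labelled and sized by capillary electrophoresis, with DMSO as negative control.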

The nature of assay [13]: ATG_EGR_CIS: Attagene CIS-FACTORIAL HepG2 Assay for human Early Growth Response 1 (EGR1) (AID 2282938). The following applies: HepG2 Attagene CIS-FACTORIAL EGR reporter mRNA; actives raise or lower the signal. The procedure, abridged:
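HepG2, transient MRTU transfection (cis promoters), 24 h compound. RNA → RT (oligo-dT) → PCR → 6-FAM labelling → HpaI cut → CE fluorescence. Bidirectional fit, DMSO baseline.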

The nature of assay [14]: ATG_M_19_CIS: Attagene CIS-FACTORIAL HepG2 Assay for M19 Transcription Factor (Internal Marker) (AID 2282939). The conditions noted are these: HepG2 Attagene CIS-FACTORIAL M19 internal marker reporter; actives raise or lower the signal. In short, it runs like this:
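Internal marker readout, fitted in both directions against DMSO, from HepG2 cells carrying transfected cis-element reporter constructs; RT-PCR and capillary electrophoresis of reporter mRNA after 24 h exposure.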

Assay [15] in a line: ATG_ERE_CIS: Attagene CIS-FACTORIAL HepG2 Assay for Estrogen Response Element (ERE) (AID 2282940). The following applies: HepG2 ERE cis-reporter, Attagene RNA transcript; actives raise or lower the signal. In short, it runs like this:
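After 24 h compound treatment, RNA from transfected HepG2 cells was reverse-transcribed, reporter cDNA PCR-amplified, FAM-labelled, HpaI-cut and resolved by capillary electrophoresis. ERE-driven cis reporter transcripts reflect endogenous factors; gain or loss scored against DMSO.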

Assay [16] can be described thus: ATG_Ets_CIS: Attagene CIS-FACTORIAL HepG2 Assay for human Erythroblast Transformation Specific (ETS) (AID 2282941). The following applies: HepG2 ETS cis-reporter transcription, actives raise or lower the signal. In short, it runs like this: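 After transient cis-reporter transfection, HepG2 cells receive test chemical for 24 h. Reporter mRNA levels, measured by RT-PCR and capillary electrophoresis fluorescence, are analysed bidirectionally relative to the DMSO baseline.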

Assay [17] deals with Hepatocyte nuclear factor 3-beta (Homo sapiens) (UniProt Q9Y261). Description: ATG_FoxA2_CIS: Attagene CIS-FACTORIAL HepG2 Assay for human Forkhead box A2 (FOXA2) (AID 2282942). The conditions noted are these: HepG2 cis-reporter transcription factor activity, 24 h; actives raise or lower the signal. In short, it runs like this: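 Cells: HepG2, transient multiplex reporter transfection. Exposure 24 h. Detection: reporter-specific RT-PCR, fluorescent labelling, restriction digest, capillary electrophoresis. Analysis: bidirectional curve fit, DMSO as negative control.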

Assay [18] can be described thus: ATG_FoxO_CIS: Attagene CIS-FACTORIAL HepG2 Assay for human Forkhead box O (FoxO) (AID 2282943). The following applies: HepG2 Attagene cis-reporter, FoxO element, mRNA; actives raise or lower the signal. In short, it runs like this: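 Read-out: fluorescence of 6-FAM-labelled reporter cDNA fragments resolved by capillary electrophoresis. Transiently transfected HepG2 cells were dosed for 24 h; activity fitted in both directions relative to DMSO controls.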

The nature of assay [19]: ATG_GATA_CIS: Attagene CIS-FACTORIAL HepG2 Assay for human GATA Binding Protein (AID 2282944). The following applies: HepG2 GATA cis-element reporter, Attagene multiplex mRNA; actives raise or lower the signal. The procedure, abridged:
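Reporter transcripts from a GATA cis-regulated unit, among multiplexed reporters in transfected HepG2 cells, were measured by RT-PCR with capillary electrophoresis after 24 h dosing. Induction or loss scored relative to DMSO.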

Assay [20] can be described thus: ATG_GLI_CIS: Attagene CIS-FACTORIAL HepG2 Assay for human Zinc Finger Protein GLI1 (AID 2282945). The following applies: HepG2, Attagene cis-factorial reporter mRNA, GLI element; actives raise or lower the signal. The procedure, abridged: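 Transiently transfected HepG2 cells report endogenous transcription factor activity via cis-element-driven reporter units. After 24 h compound exposure, reporter mRNA was measured by RT-PCR with capillary electrophoresis; bidirectional fitting against DMSO baseline.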

Retinoic acid receptor alpha (Homo sapiens), sequence (P10276 whole entry, looked up): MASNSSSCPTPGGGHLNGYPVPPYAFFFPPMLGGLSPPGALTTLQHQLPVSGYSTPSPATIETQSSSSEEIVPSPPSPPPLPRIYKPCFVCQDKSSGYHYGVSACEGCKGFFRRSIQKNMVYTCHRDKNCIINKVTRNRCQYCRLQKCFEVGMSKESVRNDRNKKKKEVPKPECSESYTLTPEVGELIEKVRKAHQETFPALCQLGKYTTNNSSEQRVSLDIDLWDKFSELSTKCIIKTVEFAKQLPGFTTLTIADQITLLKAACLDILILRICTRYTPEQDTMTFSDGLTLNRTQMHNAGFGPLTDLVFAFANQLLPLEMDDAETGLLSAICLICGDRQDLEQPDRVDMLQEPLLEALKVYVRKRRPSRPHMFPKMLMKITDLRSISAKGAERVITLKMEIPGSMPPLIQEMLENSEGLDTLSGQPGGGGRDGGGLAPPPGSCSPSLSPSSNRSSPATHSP
CCAAT/enhancer-binding protein beta (Homo sapiens), sequence (P17676 whole entry, looked up): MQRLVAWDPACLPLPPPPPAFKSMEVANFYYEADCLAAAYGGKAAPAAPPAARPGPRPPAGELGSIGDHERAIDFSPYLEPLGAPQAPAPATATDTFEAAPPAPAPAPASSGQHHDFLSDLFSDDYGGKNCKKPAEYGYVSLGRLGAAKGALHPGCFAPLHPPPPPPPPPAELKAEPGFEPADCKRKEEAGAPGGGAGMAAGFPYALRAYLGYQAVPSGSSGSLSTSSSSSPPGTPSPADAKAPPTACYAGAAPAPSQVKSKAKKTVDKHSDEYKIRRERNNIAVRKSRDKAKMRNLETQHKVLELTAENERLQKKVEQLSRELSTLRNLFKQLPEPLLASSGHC
Transcription factor E2F1 (Homo sapiens), sequence (Q01094 whole entry, looked up): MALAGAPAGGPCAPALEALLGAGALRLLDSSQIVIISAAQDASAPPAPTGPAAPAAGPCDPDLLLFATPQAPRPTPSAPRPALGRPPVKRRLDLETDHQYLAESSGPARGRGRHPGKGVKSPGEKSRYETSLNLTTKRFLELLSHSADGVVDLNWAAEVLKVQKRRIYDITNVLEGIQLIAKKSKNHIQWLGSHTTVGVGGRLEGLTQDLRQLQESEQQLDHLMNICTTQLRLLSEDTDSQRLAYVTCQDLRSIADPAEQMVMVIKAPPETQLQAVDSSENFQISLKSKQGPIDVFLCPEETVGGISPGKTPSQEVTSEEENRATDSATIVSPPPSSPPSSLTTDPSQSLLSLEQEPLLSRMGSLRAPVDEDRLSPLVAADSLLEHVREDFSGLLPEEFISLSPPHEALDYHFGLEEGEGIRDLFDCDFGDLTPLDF
Aryl hydrocarbon receptor (Homo sapiens), sequence (P35869 whole entry, looked up): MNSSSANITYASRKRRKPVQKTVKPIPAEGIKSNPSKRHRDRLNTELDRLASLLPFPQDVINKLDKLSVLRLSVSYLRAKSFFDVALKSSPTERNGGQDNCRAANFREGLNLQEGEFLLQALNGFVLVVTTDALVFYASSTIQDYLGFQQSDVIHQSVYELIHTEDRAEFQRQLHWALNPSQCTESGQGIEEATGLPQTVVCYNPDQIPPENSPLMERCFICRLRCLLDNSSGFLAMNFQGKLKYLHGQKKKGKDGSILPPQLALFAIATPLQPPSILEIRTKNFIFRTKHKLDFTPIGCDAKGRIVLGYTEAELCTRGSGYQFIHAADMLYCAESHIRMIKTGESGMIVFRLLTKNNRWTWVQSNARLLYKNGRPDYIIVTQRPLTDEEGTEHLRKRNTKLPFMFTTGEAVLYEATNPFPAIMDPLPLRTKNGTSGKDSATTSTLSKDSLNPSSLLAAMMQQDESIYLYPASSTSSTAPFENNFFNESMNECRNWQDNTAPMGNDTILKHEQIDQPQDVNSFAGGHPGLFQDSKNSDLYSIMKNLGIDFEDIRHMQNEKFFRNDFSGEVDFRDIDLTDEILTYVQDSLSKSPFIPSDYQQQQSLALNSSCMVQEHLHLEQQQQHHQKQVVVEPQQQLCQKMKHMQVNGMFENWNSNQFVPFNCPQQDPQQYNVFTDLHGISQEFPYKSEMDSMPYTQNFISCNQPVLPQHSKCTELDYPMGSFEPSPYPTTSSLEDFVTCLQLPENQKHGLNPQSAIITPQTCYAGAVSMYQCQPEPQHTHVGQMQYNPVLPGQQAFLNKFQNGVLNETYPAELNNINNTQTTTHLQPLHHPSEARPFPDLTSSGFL
Hepatocyte nuclear factor 3-beta (Homo sapiens), sequence (Q9Y261 whole entry, looked up): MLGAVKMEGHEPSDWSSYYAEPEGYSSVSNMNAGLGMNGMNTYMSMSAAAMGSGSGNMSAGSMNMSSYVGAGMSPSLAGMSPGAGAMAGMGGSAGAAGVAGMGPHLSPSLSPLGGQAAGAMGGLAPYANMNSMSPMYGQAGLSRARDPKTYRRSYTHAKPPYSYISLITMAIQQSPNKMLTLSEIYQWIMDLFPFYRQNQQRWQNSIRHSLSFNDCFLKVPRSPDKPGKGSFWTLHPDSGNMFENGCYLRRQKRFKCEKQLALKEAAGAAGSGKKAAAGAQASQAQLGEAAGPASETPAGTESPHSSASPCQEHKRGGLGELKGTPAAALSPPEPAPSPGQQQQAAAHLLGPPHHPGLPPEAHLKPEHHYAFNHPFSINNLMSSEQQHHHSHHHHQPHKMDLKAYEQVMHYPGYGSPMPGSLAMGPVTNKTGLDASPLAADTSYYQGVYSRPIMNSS

Consider `COP(=O)(O)OC`, for which the compound was classed as inactive in assay [1], in assay [2], in [3], in [4], in [5] and in assay [6]. In addition, the compound was called inactive in [7], in [8], in assay [9], in assay [10], in [11] and in [12]. Besides, the call in assay [13], in assay [14], in assay [15], in assay [16], in assay [17] and in assay [18] was inactive. Also, the call in assay [19] and in assay [20] was inactive.
For the compound `CCOP(=O)(O)C(N)=O`, the result in [1], in assay [2], in [3], in assay [4], in assay [5] and in assay [6] was inactive. For the same compound, the outcome in assay [7], in [8], in assay [9], in assay [10], in assay [11] and in assay [12] was inactive. For the same compound, the compound was called inactive in [13], in assay [14], in [15], in [16], in assay [17] and in assay [18]. The outcome in [19] and in [20] was inactive.
As to `Nc1ccc2ccccc2c1`, the outcome in assay [1], in [2], in assay [3], in assay [4], in [6] and in assay [7] was inactive. For the same compound, the outcome in [8], in assay [9], in assay [10], in assay [11], in [12] and in [13] was inactive. Also, the compound was called inactive in assay [14], in assay [15], in assay [16], in assay [17], in assay [18] and in assay [19]. In addition, in assay [20], the result was inactive. Moreover, in assay [5], the AC50 is 7.38 µM (active).
